Assay outcomes as filed in PubChem BioAssay.
GDH-TPI inh: GDH-TPI coupling enzyme inhibitors, primary screen, artefact control for M. tuberculosis FBA inhibitor project, biochemical, absorbance, full deck; GDH-TPI coupled enzyme counterscreen, NADH absorbance; 360,000 compounds, 1.2% hits; AID 588335, 2011; inhibition, % at 4.8 µM; in the data active = inhibition above about 30%
Mtb BioA inh: M. tuberculosis BioA enzyme inhibitors, primary screen, biochemical, plate reader, single point, HTS; 7,8-diaminopelargonic acid synthase BioA (Mycobacterium tuberculosis); purified M. tuberculosis BioA enzyme; inhibition, % at 9.99 µM; 360,000 compounds, 0.096% hits; AID 602481, 2012; in the data active = inhibition above about 40%; inconclusive = no clear call, values can overlap the other calls
SARS 3CLpro inh: SARS-CoV 3CLpro protease inhibitors, primary screen, biochemical, quenched FRET | Replicase polyprotein 1ab (Severe acute respiratory syndrome coronavirus), P0C6X7 | recombinant SARS-CoV 3CLpro, quenched FRET peptide cleavage | inhibition, % at 6 µM | 290,000 compounds, 0.14% hits; in the data active = inhibition above about 12%
FadD28 binding: inhibitors of FadD28 bisubstrate probe binding, primary screen, biochemical, fluorescence polarization, single point | 360,000 compounds, 0.22% hits | inhibition, % at 12.5 µM | AID 588549, 2011; in the data active = inhibition above about 8.5%, passing the limit was not always enough; inconclusive = no clear call, values can overlap the other calls
Mtb FBA inh: Mtb FBA enzyme inhibitors, primary screen, biochemical, fluorescence, strain H37Rv | Fructose-bisphosphate aldolase (Mycobacterium tuberculosis (strain ATCC 25618 / H37Rv)), … | inhibition, % at 1 µM | purified M. tuberculosis FBA, fluorescence read-out | 360,000 compounds, 2.3% hits | AID 588726, 2011; in the data active = inhibition above about 27%
Target sequence (P9WQA3 whole entry, looked up): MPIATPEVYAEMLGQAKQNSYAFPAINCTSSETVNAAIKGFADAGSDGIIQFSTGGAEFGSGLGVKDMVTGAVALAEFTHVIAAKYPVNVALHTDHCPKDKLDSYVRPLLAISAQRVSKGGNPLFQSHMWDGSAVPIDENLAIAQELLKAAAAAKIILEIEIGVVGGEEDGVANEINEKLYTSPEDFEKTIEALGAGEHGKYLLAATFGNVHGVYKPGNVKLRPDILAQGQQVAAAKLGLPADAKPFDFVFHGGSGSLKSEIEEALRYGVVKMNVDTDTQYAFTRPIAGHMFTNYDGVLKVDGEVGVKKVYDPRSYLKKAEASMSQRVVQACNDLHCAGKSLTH
Large screens that a line does not name were inactive. Sampled rows, rich in hits. Any-hit rate of the full collection: about 3.1%.

CCC(=O)Nc1nnc(S(=O)(=O)N(C)Cc2ccco2)s1	none
CN(C)CC(=O)Nc1ccc2c(c1)[C@@H]1C[C@H](CC(=O)N3CCOCC3)O[C@H](CO)[C@@H]1O2	none (no result: GDH-TPI inh, SARS 3CLpro inh, FadD28 binding, Mtb FBA inh)
Cc1noc(C)c1S(=O)(=O)N(C)C[C@H]1OCCCC[C@H](C)Oc2ccc(NC(=O)NC(C)C)cc2C(=O)N([C@@H](C)CO)C[C@@H]1C	none (no result: GDH-TPI inh, SARS 3CLpro inh, FadD28 binding, Mtb FBA inh)
COc1cc(/C=N\Nc2cc(=O)n(C)c(=O)n2C)ccc1O	none (no result: Mtb BioA inh)
COc1ccc(-c2cnnc(N/N=C/c3ccc(O)c(OC)c3)n2)cc1	GDH-TPI inh 55
C[C@H]1CN([C@@H](C)CO)S(=O)(=O)c2ccc(C#CC(C)(C)O)cc2O[C@@H]1CN(C)C(=O)CC1CC1	none (no result: GDH-TPI inh, SARS 3CLpro inh, FadD28 binding, Mtb FBA inh)
C[C@H](CO)N1C[C@H](C)[C@@H](CN(C)C(=O)Cc2ccccc2)Oc2ncc(-c3ccc(F)cc3)cc2C1=O	none (no result: GDH-TPI inh, SARS 3CLpro inh, FadD28 binding, Mtb FBA inh)
CCOc1ccc(C(=O)Nc2nnc(NC(=S)Nc3ccccc3)s2)cc1	GDH-TPI inh 40
CCOc1ccc(C(=O)Nc2nnc(S(=O)(=O)N(C)Cc3ccco3)s2)cc1	GDH-TPI inh 39
COc1ccccc1CNC(=O)C[C@H]1C[C@@H]2c3cc(NS(C)(=O)=O)ccc3O[C@@H]2[C@H](CO)O1	none (no result: GDH-TPI inh, SARS 3CLpro inh, FadD28 binding, Mtb FBA inh)
O=C1N=C(N2C=CC(=C3C=CNC=C3)C=C2)/C(=C/N=NC(=O)c2ccccc2O)S1	GDH-TPI inh 53
c1ccc(-c2ccc(-c3ccncn3)cc2)cc1	Mtb FBA inh 117 (no result: SARS 3CLpro inh)
COc1ccc(-c2nc(-c3cccs3)c(-c3cccs3)[nH]2)cc1O	FadD28 binding 11
CC(C)CC#Cc1ccc2c(c1)O[C@@H](CN(C)Cc1ccccn1)[C@H](C)CN([C@H](C)CO)S2(=O)=O	none (no result: GDH-TPI inh, SARS 3CLpro inh, FadD28 binding, Mtb FBA inh)
COc1cc(/C=N/NC(=O)c2cnccn2)cc(OC)c1OC	GDH-TPI inh 32
Nc1ccc(C(=O)N/N=C/c2c[nH]c3ccccc23)cc1	GDH-TPI inh 41
CC(=O)c1ccc(Nc2c3c(nc4ccccc24)CCCC3)cc1	GDH-TPI inh 37 (no result: Mtb BioA inh)
CCCCn1c(C)cc(/C=C(\C#N)C(=O)O)c1C	none (no result: Mtb BioA inh)
COc1ccccc1NS(=O)(=O)c1cccc(C(=O)N/N=C/c2ccc(C)o2)c1	GDH-TPI inh 40.5
C[C@H](CO)N1C[C@H](C)[C@@H](CN(C)C(=O)c2cnccn2)Oc2ncc(C#CCN(C)C)cc2C1=O	none (no result: GDH-TPI inh, SARS 3CLpro inh, FadD28 binding, Mtb FBA inh)
COCC(C)NC(=O)c1cc2c(ccc3ccccc32)oc1=O (configuration not stated)	Mtb FBA inh active
CCCNC(=O)N[C@@H]1CC[C@H](CCn2cc(-c3cccc(F)c3)nn2)O[C@H]1CO	none (no result: GDH-TPI inh, SARS 3CLpro inh, FadD28 binding, Mtb FBA inh)
Cc1cccn2c(=O)c3cc(C#N)c(=O)n(-c4c(C)n(C)n(-c5ccccc5)c4=O)c3nc12	none
NS(=O)(=O)c1ccc(CNC(=O)C(Cc2ccccc2)NS(=O)(=O)c2ccccc2F)cc1 (configuration not stated)	FadD28 binding 16 (no result: Mtb BioA inh)
Cc1cccc(/C=N\Nc2cn[nH]c(=O)c2Cl)c1	GDH-TPI inh 44
COc1ccc(CCN2C(=O)c3ccccc3NC2c2cc(Cl)c(O)c(OC)c2)cc1 (configuration not stated)	none
O=C(COc1cc2oc(=O)cc(-c3ccccc3)c2cc1Cl)NCC1CCC(C(=O)O)CC1 (configuration not stated)	none
COc1ccc2c(c1)CCC1(C)CC(=O)C(Br)=C21 (configuration not stated)	GDH-TPI inh 42, Mtb FBA inh active (no result: SARS 3CLpro inh)
Cc1cc(C)c(NC(=O)Cn2nnc(C(=O)NCc3ccco3)c2N)c(C)c1	GDH-TPI inh 33 (no result: Mtb BioA inh)
CC1CCCCN1Cc1ccc(-c2nnn(CC(=O)NC3CCCCC3)n2)cc1 (configuration not stated)	GDH-TPI inh 62 (no result: Mtb BioA inh)
Cc1c(NC(=S)NC(=O)c2ccc(-c3ccc(Cl)cc3)o2)cccc1C(=O)O	GDH-TPI inh 32 (no result: Mtb BioA inh)
C[C@H](CO)N1C[C@H](C)[C@H](CN(C)C)Oc2ccc(NC(=O)CCN3CCOCC3)cc2C1=O	none (no result: GDH-TPI inh, SARS 3CLpro inh, FadD28 binding, Mtb FBA inh)
Cc1cc(C(=O)O)ccc1-c1ccc(/C=N/n2cnnc2)o1	GDH-TPI inh 50
NC(=O)c1cc2ccc(O)cc2oc1=NCc1ccccc1	Mtb FBA inh active
COc1ccc(/C=C2/N=C(SC)NC2=O)cc1OC	GDH-TPI inh 40 (no result: Mtb BioA inh)
CN(C)c1ccc(C=Nc2ccc(N(C)C)cc2)cc1	GDH-TPI inh 32.0
O=c1c(-c2nc3ccccc3s2)cccn1Cc1ccccc1	Mtb FBA inh 194
Cc1cc(=O)oc2cc(OCC(O)CN3CCc4ccccc4C3)ccc12 (configuration not stated)	Mtb FBA inh 50
Cc1occc1C(=O)N/N=C/C=C/c1ccccc1	none (no result: Mtb BioA inh)
O=C(CC(=O)c1ccccc1O)c1cccc(F)c1	none (no result: Mtb BioA inh)
C[C@H](CO)N1C[C@H](C)[C@@H](CN(C)C(=O)C2CCC2)Oc2cc(C#C[C@@H](C)O)ccc2S1(=O)=O	none (no result: GDH-TPI inh, SARS 3CLpro inh, FadD28 binding, Mtb FBA inh)
O=C(Cc1ccccn1)N[C@H]1CC[C@H](CCn2cc(-c3cccnc3)nn2)O[C@@H]1CO	none (no result: GDH-TPI inh, SARS 3CLpro inh, FadD28 binding, Mtb FBA inh)
Cc1ccccc1-c1nc(NCC2CC2)nc2ccsc12	none (no result: SARS 3CLpro inh)
COc1ccc(/C=C/C(=O)OCC(=O)N2CCCCCC2)cc1OC	none (no result: SARS 3CLpro inh)
COc1cc(/C=N/NC(=S)NCCc2ccccc2)cc(OC)c1OC	GDH-TPI inh 41
COc1cc(/C(C)=N/Nc2ccc(C(=O)O)cc2)cc(OC)c1OC	none
CS(=O)(=O)N1CCCCN2[C@H](C1)[C@H](c1ccc(-c3cccc(C#N)c3)cc1)[C@@H]2CO	none (no result: GDH-TPI inh, SARS 3CLpro inh, FadD28 binding, Mtb FBA inh)
C=CCn1c(CC(=O)OC)csc1=Nc1ccc(C(C)=O)cc1	GDH-TPI inh 31
O=c1ccc2cc(O[C@@H]3O[C@H](CO)[C@@H](O)[C@H](O)[C@H]3O)c(O)cc2o1	Mtb FBA inh active (no result: SARS 3CLpro inh)
CCOC(=O)C1CCN(C(=O)c2cc(-c3ccncc3)nc3ccccc23)CC1	none (no result: SARS 3CLpro inh)
O=C(COc1ccc2c3c(c(=O)oc2c1)CCCC3)NCc1ccncc1	none
Nc1ccc(-c2nc3ccc(C(=O)O)cc3s2)cc1	GDH-TPI inh 54 (no result: Mtb BioA inh, Mtb FBA inh)
CCC(=O)N(C)C[C@@H]1Oc2cc(/C=C/c3ccccc3)ccc2S(=O)(=O)N([C@H](C)CO)C[C@H]1C	none (no result: GDH-TPI inh, SARS 3CLpro inh, FadD28 binding, Mtb FBA inh)
Cc1ccc(S(=O)(=O)c2cc3c(=O)n4ccccc4nc3n(C3CCCCC3)c2=N)cc1	none
COc1ccccc1NS(=O)(=O)c1cccc(NC(=O)Nc2ccc(Cl)cc2)c1	FadD28 binding 31.3 (no result: Mtb BioA inh)
N#C/C(=C/C1=C(N2CCOCC2)C(=C/c2ccccc2)/CC1)C(=O)Nc1ccccc1F	FadD28 binding 9.9 (no result: SARS 3CLpro inh)
FC(F)(F)C(F)(F)C(F)(F)c1nc2nc(Cl)c(Cl)nc2[nH]1	GDH-TPI inh 34 (no result: SARS 3CLpro inh)
